Measurements published in PubChem BioAssay AID1159580 (chemical genetic matrix, 2015).
Where “and” joins values, the source holds several entries; their conditions need not be identical. Equal entries are not always repeated. About 2,000 (36%) of roughly 5,500 compounds were called active. Another 18% or so got no clear call; they are omitted. Rule as the data show it: active = normalized growth mostly below about 0.91 (no sharp cut-off); inconclusive = no clear call, values can overlap the other calls; inactive = mostly above about 0.92. Some of the results follow.

Test: chemical genetic growth profiling, strain panel (AID 1159580);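 also: tested at 20 µM; growth read once vehicle control cultures reached saturation at 30 °C; 1 = growth at the plate median or of vehicle wells; lower values mean less growth of the strain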
Settings: S. cerevisiae deletion strains, growth OD

Measured: normalized growth

c1ccc(N=Nc2ccccc2)cc1
inactive: locus YAL021C, strain ccr4, active compounds read low 1.02 | locus YAL026C, strain drs2, active compounds read low 0.998 | locus YAL030W, strain snc1, active compounds read low 0.985 | locus YBL061C, strain skt5, active compounds read low 0.991 | locus YBR009C, strain hhf1, active compounds read low 0.985 | locus YBR021W, strain FUR4, active compounds read low 1.01 | locus YBR023C, strain chs3, active compounds read low 0.99 | locus YBR171W, strain sec66, active compounds read low 0.975 | locus YBR229C, strain ROT2, active compounds read low 1 | locus YBR231C, strain swc5, active compounds read low 0.984 | locus YBR279W, strain paf1, active compounds read low 0.985 | locus YCL011C, strain gbp2, active compounds read low 0.992 | locus YCL016C, strain dcc1, active compounds read low 0.982 | locus YCL029C, strain bik1, active compounds read low 1.03 | locus YCL061C, strain MRC1, active compounds read low 0.993 | locus YCL069W, strain vba3, active compounds read low 0.988 | locus YCR088W, strain abp1, active compounds read low 0.991 | locus YDL005C, strain med2, active compounds read low 0.977 | locus YDL035C, strain GPR1, active compounds read low 0.981 | locus YDL040C, strain nat1, active compounds read low 0.985 | locus YDL074C, strain BRE1, active compounds read low 0.942 | locus YDL101C, strain DUN1, active compounds read low 0.979 | locus YDL134C, strain PPH21, active compounds read low 0.968 | locus YDL185W, strain tfp1, active compounds read low 1.01 | locus YDL192W, strain arf1, active compounds read low 1.03 | locus YDR001C, strain nth1, active compounds read low 0.987 | locus YDR069C, strain doa4, active compounds read low 0.995 | locus YDR101C, strain arx1, active compounds read low 1.02 | locus YDR137W, strain rgp1, active compounds read low 0.911 | locus YDR150W, strain NUM1, active compounds read low 1 | locus YDR159W, strain sac3, active compounds read low 1.01 | locus YDR162C, strain NBP2, active compounds read low 1.01 | locus YDR195W, strain ref2 0.994 | locus YDR297W, strain sur2, active compounds read low 0.987 | locus YDR318W, strain mcm21, active compounds read low 1.02 | locus YDR334W, strain swr1, active compounds read low 0.989 | locus YDR335W, strain msn5, active compounds read low 0.972 | locus YDR388W, active compounds read low 1.03 | locus YDR392W, strain spt3, active compounds read low 0.992 | locus YDR502C, strain sam2, active compounds read low 1.02 | locus YEL003W, strain gim4, active compounds read low 0.996 | locus YEL037C, strain rad23, active compounds read low 0.988 | locus YEL061C, strain CIN8 (second series), active compounds read low 0.976 | locus YEL061C, strain CIN8, active compounds read low 1 | locus YER015W, strain faa2, active compounds read low 0.996 | locus YER016W, strain bim1, active compounds read low 0.992 | locus YER110C, active compounds read low 1.03 | locus YER111C, strain swi4, active compounds read low 0.987 | locus YER155C, strain BEM2 (second series), active compounds read low 0.906 | locus YER155C, strain BEM2, active compounds read low 1.01 | locus YER167W, strain BCK2, active compounds read low 0.998 | locus YFR010W, strain ubp6, active compounds read low 0.99 | locus YGL078C, strain dbp3, active compounds read low 1.02 | locus YGL086W, strain mad1, active compounds read low 1.01 | locus YGL167C, strain pmr1, active compounds read low 0.992 | locus YGL173C, strain kem1, active compounds read low 0.993 | locus YGL227W, strain vid30, active compounds read low 0.992 | locus YGL240W, strain doc1, active compounds read low 0.975 | locus YGL248W, strain PDE1, active compounds read low 0.982 | locus YGL253W, strain hxk2, active compounds read low 0.996 | locus YGR078C, strain PAC10, active compounds read low 0.939 | locus YGR135W, strain pre9, active compounds read low 1.02 | locus YGR229C, strain SMI1, active compounds read low 0.966 | locus YGR252W, strain gcn5, active compounds read low 0.999 | locus YHR013C, strain ard1, active compounds read low 1.07 | locus YHR027C, strain rpn1, active compounds read low 0.987 | locus YHR030C, strain SLT2, active compounds read low 1.01 and 0.972 | locus YHR079C, strain IRE1 (second series), active compounds read low 1.02 | locus YHR079C, strain IRE1, active compounds read low 0.967 | locus YHR094C, strain hxt1, active compounds read low 1.03 | locus YHR129C, strain ARP1, active compounds read low 1 | locus YHR142W, strain chs7, active compounds read low 1.01 | locus YHR200W, strain rpn10, active compounds read low 1.03 | locus YIL066C, strain RNR3, active compounds read low 0.986 | locus YIL073C, strain SPO22, active compounds read low 1.08 | locus YIL125W, strain kgd1, active compounds read low 1.01 | locus YIR030C, strain dcg1, active compounds read low 1.04 | locus YJL092W, strain hpr5, active compounds read low 0.976 | locus YJL095W, strain BCK1 (second series), active compounds read low 0.979 | locus YJL095W, strain BCK1, active compounds read low 0.983 and 0.961 | locus YJL115W, strain asf1, active compounds read low 0.989 | locus YJL129C, strain trk1, active compounds read low 0.969 | locus YJL134W, strain LCB3, active compounds read low 1.01 | locus YJL154C, strain vps35, active compounds read low 0.984 | locus YJL164C, strain tpk1, active compounds read low 0.996 | locus YJL166W, strain qcr8, active compounds read low 0.976 | locus YJL168C, strain set2, active compounds read low 1.02 | locus YJL187C, strain SWE1 (second series), active compounds read low 0.971 | locus YJR043C, strain POL32, active compounds read low 0.996
